IDE exosite inh: exo-site inhibitors of human insulin-degrading enzyme; P14735; purified IDE, FL-6b probe fluorescence polarization; stronger effect = lower value; z-score at 20 µM; hit rate 6.3% among 17,000;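 active = z-score of -3 or lower, meaning strong loss of probe binding signal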;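 note: His-tagged human IDE residues 42-1019 made in E. coli with 30 nM FL-6b probe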
* marks the source's active call; other numbers are inactive results. Only a selection was taken, and hits are over-represented in it overall.

SMILES	IDE exosite inh
CCC(=O)N1[C@H](CO)[C@H](c2ccc(-c3cccc(F)c3)cc2)[C@H]1CNC(C)=O	0.974
CN(C)C(=O)c1cccc(-c2ccc(C3[C@H]4CNC[C@@H]3N4C(=O)Nc3cccc(Cl)c3)cc2)c1 (stereo partly specified)	-0.236
O=C(Nc1cccc(F)c1)N1CCCCN2[C@H](C1)[C@@H](c1ccc(-c3ccccc3F)cc1)[C@@H]2CO	3.26
CC(=O)N1[C@@H](CO)[C@@H](c2ccc(C3=CCCC3)cc2)C12CN(C(=O)NC(C)C)C2	1.2
Cc1ccccc1-c1ccc([C@H]2[C@@H](CO)N3C(=O)CN(C(=O)Nc4ccc(F)cc4)C[C@H]23)cc1	-21.3*
COc1ccccc1C#Cc1ccc([C@@H]2[C@H](C#N)N(C(=O)C3CCC3)[C@H]2CO)cc1	-7.12*
O=C(Cc1ccccn1)N1CC(=O)N2[C@@H](CO)[C@H](c3ccc(C#CC4CCCCC4)cc3)[C@@H]2C1	-0.172
CN1CCCCN2[C@H](C1)[C@H](c1ccc(C#CC3(O)CCCC3)cc1)[C@@H]2CO	2.78
COc1ccccc1NC(=O)N1CC(=O)N2[C@@H](CO)[C@H](c3ccc(C#Cc4ccccc4)cc3)[C@@H]2C1	-2.05
O=C(C1CCCCC1)N1CC(=O)N2[C@H](CO)[C@H](c3ccc(C#Cc4cccc(F)c4)cc3)[C@H]2C1	-2.87
O=C(NC[C@@H]1[C@H](c2ccccc2)[C@H](CO)N1C(=O)C1CCC1)NC1CCCC1	-0.767
CN1CCCCN2[C@H](C1)[C@H](c1ccc(C#Cc3ccccc3F)cc1)[C@@H]2CO	-3.92*
OC[C@@H]1[C@H](c2ccc(-c3ccccc3)cc2)[C@H]2CN(Cc3cncnc3)CCCCN12	0.118
CNC[C@H]1OCCCC[C@@H](C)Oc2ccc(NC(=O)Nc3ccc(OC)cc3)cc2C(=O)N([C@H](C)CO)C[C@@H]1C	-0.0959
N#C[C@H]1[C@H](c2ccccc2-c2ccccc2F)[C@H](CO)N1C(=O)c1ccccn1	1.58
C[C@@H]1CCCCO[C@H](CN(C)CC2CCCCC2)[C@H](C)CN([C@H](C)CO)C(=O)c2cc(NS(C)(=O)=O)ccc2O1	2.16
O=C(NC[C@H]1N[C@H](CO)[C@@H]1c1ccccc1)C1CCC1	0.398
CC(C)(O)C#Cc1ccc([C@H]2[C@@H](CO)N3CCCCN(C(=O)c4cccnc4)C[C@@H]23)cc1	1.09
COc1ccccc1C#Cc1ccc([C@H]2[C@H](C#N)N(C(=O)C3CCC3)[C@H]2CO)cc1	-8.07*
COc1cccc(S(=O)(=O)N2CCCCN3[C@@H](CO)[C@@H](c4ccc(-c5ccccc5)cc4)[C@@H]3C2)c1	5.49
COc1cccc(NC(=O)N2CC(=O)N3[C@H](CO)[C@@H](c4ccc(Br)cc4)[C@@H]3C2)c1	0.754
O=C1CN(S(=O)(=O)Cc2ccccc2)C[C@H]2[C@@H](c3ccc(C#CC4CC4)cc3)[C@H](CO)N12	0.851
CCCC#Cc1ccc([C@@H]2[C@H]3CN(S(=O)(=O)c4ccccc4C)CCCCN3[C@H]2CO)cc1	2.05
COc1ccccc1-c1ccc([C@@H]2[C@@H](C#N)N(C(=O)C3CC3)[C@@H]2CO)cc1	-17*
O=C(c1cccc(F)c1)N1CC(=O)N2[C@H](CO)[C@H](c3ccc(-c4ccccc4F)cc3)[C@H]2C1	-4.76*
SMILES	IDE exosite inh
O=C(C[C@@H]1CC[C@H]2[C@@H](COC[C@H](O)CN2C(=O)c2cnccn2)O1)N1CCN(c2ccccc2)CC1	-0.593
O=C(Nc1ccccc1)N1CCCCN2[C@H](CO)[C@H](c3ccc(-c4ccccc4)cc3)[C@@H]2C1	0.35
CCS(=O)(=O)Nc1ccc2c(c1)C(=O)N(C)[C@H]1CC[C@@H](CC(=O)N[C@H]3CCN(Cc4ccccc4)C3)O[C@H]1CO2	-0.888
O=C(Nc1ccc(F)cc1)N1CC(=O)N2[C@@H](CO)[C@H](c3ccc(-c4ccccc4)cc3)[C@@H]2C1	0.291
COc1ccc2c3c(n(C)c2c1)[C@H](CO)N(Cc1ccccc1OC)CC31CN(C)C1	-1.31
CC(C)C#Cc1ccc([C@@H]2[C@H](C#N)N(C(=O)CN(C)C)[C@H]2CO)cc1	1.72
CC(C)NC(=O)N1[C@@H]2CNC[C@H]1C2c1ccc(/C=C/c2ccccc2)cc1 (stereo partly specified)	-1.65
CS(=O)(=O)N1CCCCN2[C@H](CO)[C@H](c3ccc(C4=CCCC4)cc3)[C@@H]2C1	2.05
COc1ccc(C#Cc2ccc([C@@H]3[C@@H](CO)N4C(=O)CN(C(=O)c5ccncc5)C[C@H]34)cc2)cc1	3.26
C[C@@H]1CCCCO[C@H](CN(C)C(=O)c2ccncc2)[C@@H](C)CN([C@@H](C)CO)C(=O)c2cc(NC(=O)CCC(F)(F)F)ccc2O1	0.324
O=C1CN(S(=O)(=O)Cc2ccccc2)C[C@@H]2[C@H](c3ccc(C#Cc4ccccc4)cc3)[C@@H](CO)N12	0.806
CN1c2ccc(-c3ccc(C#N)cc3)cc2[C@H]2[C@H](CCN2S(=O)(=O)c2ccc(F)cc2)[C@H]1CO	2.09
O=C(C1CCC1)N1CC(=O)N2[C@@H](CO)[C@@H](c3ccc(-c4ccccc4F)cc3)[C@@H]2C1	-5.57*
CCc1csc(N2[C@H](C#N)[C@H](c3ccc(C4=CCCC4)cc3)[C@H]2CO)n1	0.018
C/C=C/c1ccccc1[C@H]1[C@@H](C#N)N(C(=O)NC2CCCCC2)[C@H]1CO	0.891
